The campaign covered roughly 94,000 compounds. About 4,000 (4.3%) were called active. A call without a number means that no potency is given here. Not shown: some 29% with an inconclusive outcome. This is one part of a sample in which actives are shown more often than they occur. Calls follow the shape of the dose curve; as a rule, active = well fitted inhibition curve with a large enough effect; inconclusive = small, poorly fitted or top-dose-only effect; inactive = no such curve, though single readings can be large or run the other way.
assay: Cytotoxic Profiling in NIH 3T3 Cell Line of Diverse Libraries Using Quantitative High-Throughput Screening; conditions: NIH 3T3 viability, CellTiter-Glo ATP luminescence, 48-72 h; series mostly up to 96.7 µM; also: nearly all actives have a fitted effect of over 55% in size
How it was run: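 Cells were seeded at 400 per well, treated with pin-transferred compound, and kept 48 or 72 hr at 37 °C before CellTiter-Glo addition and luminescence imaging of cellular ATP.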
Potency is read from the fitted curve at half-maximal effect.

Structure (SMILES)	Potency
Cn1nccc1C(=O)NC1CCCN(c2cc(-c3ccc(F)cc3)[nH]n2)C1 (stereo not given)	inactive
CCC(=O)N1Cc2ccccc2CC2(CCN(Cc3ccc(OC)cc3)C2)C1 (stereo not given)	inactive
CNC(=O)c1cccc(-c2cnc3[nH]cc(CC(=O)NCc4cccc(F)c4)c3c2)c1	89.1 µM (active)
O=C(CCCc1ccccc1)Nc1ccnn1C1CCN(C(=O)CCn2cncn2)CC1	inactive
COC1CN(C2CCN(C(=O)C3CCC3)CC2)C12CCOCC2 (stereo not given)	inactive
COc1ccc(CNC(=O)[C@H]2O[C@H](CCN3CCN(C)CC3)CC[C@@H]2O)cc1	inactive
COC(=O)CNC(=O)C1CCN(Cc2ccccc2-c2ccccc2F)CC1	inactive
COCC1CN(C(C)=O)CC12CCN(C(=O)C1CC=CCC1)CC2 (stereo not given)	inactive
O=C(NCCc1noc(C2CCCC2)n1)c1cc(F)c(F)cc1Cl	inactive
CCCN(CC1CCOC1)C(=O)Nc1ccccc1C(F)(F)F (stereo not given)	inactive
CC(C)c1ccc([S+](=O)([O-])N2CCN(c3cccc(CN(C)[S+](C)(=O)[O-])c3F)CC2)cc1	35.5 µM (active)
COc1cccc2c1CCN=C2C[C@H]1CN(C(=O)C(C)(C)C)CC[C@H]1CC(=O)O	inactive
CC(C)(C)CC(=O)Nc1ccc2c(N3CCOCC3)ncnc2c1	inactive
COC[C@H]1NC(=O)CC[C@H]1C(=O)NCc1cccc(C(F)(F)F)c1	inactive
CC(C)CCN1C(=O)CC[C@]2(C(=O)N3CCN(C)CC3)CCCC[C@@H]12	inactive
COc1cccc(-c2ccc(C(=O)N3CCC(NC(=O)Cc4ccc(F)cc4)CC3)cc2)c1	39.8 µM (active)
O=C1c2cc(N3CCOCC3)nc(-c3cccnc3)c2CN1C1COC1	8.91 µM (active)
CN(C)CCN(C)C(=O)c1ccc2c(c1)NC(C)(COc1ccc3[nH]ccc3c1)CO2 (stereo not given)	79.4 µM (active)
Cc1cccc(-c2nc3ccc(C(=O)N4CCCCC4)cc3o2)n1	10 µM (active)
COc1ccc(C(=O)N2CCC(N3C[C@H](O)C[C@H]3C(=O)NC3CCCCC3)CC2)cn1	inactive

Structure (SMILES)	Potency
Clc1ccc(-c2nnc3n2CCN(Cc2cccc4ccccc24)C3)cc1	inactive
CC(=O)/C=C/C1=CC(C)(C)COc2ccc(O)cc21	25.1 µM (active)
N#Cc1ccc(CN2CCc3nc(C(=O)N4CCOCC4)oc3CC2)cc1	inactive
COc1ccc(-c2cc(-c3cnc4[nH]ccc4c3)cn3cncc23)cn1	39.8 µM (active)
CCc1noc(-c2cccn3c(CNC(=O)C(CC)c4ccccc4)nnc23)n1 (stereo not given)	inactive
CN1C(=O)c2cccn2CC1C(=O)NC1CCN(Cc2ccccc2)CC1 (stereo not given)	inactive
CCOc1ccc2c(n1)CCN(C(=O)Nc1ccc(OC)cc1C)C2	inactive
CC1=C[C@@H](CNC(C)C)[C@H](C(C)C)C[C@H]1Cc1nnc(-c2ccc(C)cc2)o1	50.1 µM (active)
Cc1nn2c(c1-c1ccnn1C(C)C)N(CC1CCOCC1)CCC2	31.6 µM (active)
COCCC1(NC(=O)c2ccccc2)CCN(Cc2ccc(F)cc2F)CC1	inactive
COc1ccc(-c2ccc3ncc(Nc4cc(F)cc(N5CCOCC5)c4)n3n2)cn1	inactive
O=C(NC1CCCCC1)C1CCCN(c2nccc(Nc3ccccc3F)n2)C1 (stereo not given)	14.1 µM (active)
CCn1cc(S(=O)(=O)N2CC[C@H](CNC(C)=O)[C@H](N(C)C)C2)cn1	inactive
COc1ccccc1CNC(=O)c1nn(CC2CC2)c2c1CNCC2	inactive
Cc1nn(-c2ccc(C(C)C)cc2)c(C)c1[C@@H]1C=C[C@@H](NC(=O)Nc2ccccc2)C1	50.1 µM (active)
COc1ccc(-c2cccc(C(=O)NC3CC3)c2)nn1	inactive
Cc1cc(C(=O)N[C@H](C)c2c(-c3ccc(F)cc3)noc2C(=O)O)nn1C	inactive
NCC(=O)N1Cc2ccccc2CC2(CCCCN2CC2CCOCC2)C1 (stereo not given)	inactive
CN(Cc1ccccc1)Cc1cn([C@H]2CO[C@H]3[C@@H]2OC[C@@H]3NS(C)(=O)=O)nn1	inactive
CN(C)C[C@@H]1CN(c2ncccn2)C[C@H]1NC(=O)Cc1ccccc1Cl	inactive

Structure (SMILES)	Potency
COc1ccc(-c2ccc(C(=O)NCc3ccc(F)cc3)cc2)nn1	inactive
O=C(c1ccc(F)c(F)c1)N1CCN(C2CCN(CCc3ccccc3)C2=O)CC1 (stereo not given)	inactive
O=C(Cc1ccc(F)cc1)NC1CCN(c2cn[nH]c(=O)c2)CC1	inactive
COCc1cc(C[C@@H]2CC[C@H](O)[C@@H](CN(C)C)O2)no1	inactive
Cc1ccc2c(n1)N(C)[C@H](CO)CCN(Cc1cccc(Cl)c1)C2	inactive
COc1ccc(CNC(=O)Cc2c[nH]c3ncc(-c4ccccc4)cc23)cc1OC	39.8 µM (active)
O=C(N[C@H]1CCOC[C@H]1C1CCOCC1)c1scc2c1OCCO2	inactive
Cc1noc(C)c1[S+](=O)([O-])N1CCn2c(nnc2-c2ccccc2)C1	inactive
Cc1noc([C@H]2CCN(Cc3ccccc3F)C[C@H]2NC(=O)C2CC2)n1	inactive
COc1ccc(C2Cn3nnc(-c4noc(-c5sccc5C)n4)c3CO2)cc1 (stereo not given)	inactive
Cc1ncc(C(=O)N2C[C@@H](C(=O)O)[C@H](c3ccc4c(c3)OCO4)C2)c(C)n1	inactive
O=C(c1cccs1)N1CCOCC2(CN(Cc3cc(F)cc(F)c3)C2)C1	inactive
COc1cccc([S+](=O)([O-])N2CCCC3(CC(c4ccccc4)=NO3)C2)c1 (stereo not given)	inactive
COCCNc1ncnc2c1CN(C1CCCNCC1)C(=O)CN2C (stereo not given)	inactive
N[C@@H]1CC[C@H](C(=O)N2CCN(CCCOc3ccc(F)cc3)CC2)C1	inactive
Cc1oc2c(c1C(=O)NCCN1CCCC1)CN(Cc1ccc(F)cc1)CC2	inactive
O=C(c1ccc(Cl)cc1)N1CCCN(CCn2nc3n(c2=O)CCCC3)CC1	inactive
CCNC(=O)O[C@@H]1CO[C@H]2[C@@H]1OC[C@@H]2NC(=O)c1cccc(C(=O)OC)c1	inactive
Nc1nc(CCCNC(=O)C2NCCc3[nH]cnc32)cs1 (stereo not given)	inactive
CN(C)C(=O)c1ccc2oc(-c3ccnc(Cl)c3)nc2c1	28.2 µM (active)
